KDM5B inh – Primary screen for KDM5B Histone Demethylases FDH-coupled qHTS; KDM5B demethylase, FDH-coupled NADH fluorescence (FDH is formaldehyde dehydrogenase); Potency, µM (top dose mostly 57.7 µM), actives largely listed as inhibitors; AID 1347165, 2019; 220,000 compounds, 2.6% hits; active = well fitted inhibition curve with a large enough effect; note: 0% is about no effect; nearly all actives have a fitted effect of over 70% in size
Target sequence (Q9UGL1 whole entry, looked up): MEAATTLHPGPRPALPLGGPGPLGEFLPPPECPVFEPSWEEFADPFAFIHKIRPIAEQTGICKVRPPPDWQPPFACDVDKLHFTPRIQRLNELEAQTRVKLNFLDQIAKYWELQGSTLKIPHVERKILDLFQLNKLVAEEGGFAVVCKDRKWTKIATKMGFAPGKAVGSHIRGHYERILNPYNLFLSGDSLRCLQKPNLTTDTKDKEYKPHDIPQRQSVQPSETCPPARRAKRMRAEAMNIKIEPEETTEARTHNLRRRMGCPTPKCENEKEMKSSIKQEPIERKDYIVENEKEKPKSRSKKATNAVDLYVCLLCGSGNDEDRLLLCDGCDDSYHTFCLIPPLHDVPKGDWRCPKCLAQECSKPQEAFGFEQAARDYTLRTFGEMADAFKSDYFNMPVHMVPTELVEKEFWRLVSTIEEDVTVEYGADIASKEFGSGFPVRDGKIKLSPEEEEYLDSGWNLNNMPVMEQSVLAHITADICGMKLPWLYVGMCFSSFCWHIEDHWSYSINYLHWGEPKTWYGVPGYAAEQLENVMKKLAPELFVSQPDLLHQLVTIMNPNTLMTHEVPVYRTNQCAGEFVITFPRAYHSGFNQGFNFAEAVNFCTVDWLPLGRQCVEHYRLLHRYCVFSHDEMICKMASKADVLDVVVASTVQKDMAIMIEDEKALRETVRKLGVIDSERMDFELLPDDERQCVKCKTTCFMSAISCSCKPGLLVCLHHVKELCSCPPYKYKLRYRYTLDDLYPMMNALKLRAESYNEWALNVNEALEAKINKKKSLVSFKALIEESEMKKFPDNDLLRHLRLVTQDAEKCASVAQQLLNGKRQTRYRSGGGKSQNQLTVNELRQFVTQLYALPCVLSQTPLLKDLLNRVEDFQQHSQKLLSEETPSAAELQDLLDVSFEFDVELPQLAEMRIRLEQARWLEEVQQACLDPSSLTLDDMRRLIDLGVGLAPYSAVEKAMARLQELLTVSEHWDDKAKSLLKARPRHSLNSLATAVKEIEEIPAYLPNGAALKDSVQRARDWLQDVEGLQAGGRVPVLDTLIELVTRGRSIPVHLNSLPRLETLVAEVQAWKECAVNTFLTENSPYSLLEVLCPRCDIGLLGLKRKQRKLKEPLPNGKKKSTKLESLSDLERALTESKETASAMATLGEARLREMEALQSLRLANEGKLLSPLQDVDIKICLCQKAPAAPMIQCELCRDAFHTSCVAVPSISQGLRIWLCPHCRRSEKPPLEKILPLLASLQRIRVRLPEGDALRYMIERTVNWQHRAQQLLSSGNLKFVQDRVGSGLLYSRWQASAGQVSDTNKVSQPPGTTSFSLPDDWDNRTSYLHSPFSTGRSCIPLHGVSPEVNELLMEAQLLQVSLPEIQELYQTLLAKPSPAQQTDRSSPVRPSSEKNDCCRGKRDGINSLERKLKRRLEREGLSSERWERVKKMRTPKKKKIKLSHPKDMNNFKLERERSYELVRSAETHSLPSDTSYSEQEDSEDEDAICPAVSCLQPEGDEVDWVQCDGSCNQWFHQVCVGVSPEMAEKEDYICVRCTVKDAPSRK
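qHTS format, multiple compound concentrations. Buffer 50 mM HEPES pH 7.5/0.01% Tween-20; 200 nM KDM5BΔAP final; 10 min compound preincubation; substrate-mix levels 12.5 µM peptide, 25 µM α-KG, 0.25 mM NAD⁺; 30 min RT; ΔRFU.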
* = called active by the depositor; i = inactive. The full list was thinned out, with hits kept by preference. Potency is the fitted concentration of half-maximal effect.

SMILES | KDM5B inh
O=C(O)CCC(=O)N1Cc2ccccc2CC2(CCCCN2Cc2ccccc2)C1 (centres undefined) | i
COC(=O)C(C)N1C(=O)S/C(=C/c2ccc(OC)cc2)C1=O (centres undefined) | i
CN(CC(=O)OC(C)(C)C)C(=O)/C=C/c1cccc(C#N)c1 | i
CCn1ncc(C(=O)N[C@@H]2CN(Cc3ccccc3)C[C@H]2CN(C)C)c1C | i
O=C(Cc1cccs1)Nc1ccc2c(c1)OCCCO2 | i
O=Cc1c(-c2ccccc2)cc2ccccn12 | i
NC(=O)c1ccc(S(=O)(=O)N2CC[C@@H](CC(=O)O)[C@@H](CC3=NCCc4ccccc43)C2)cc1 | i
COC(=O)c1ccc(C)c(NC(=O)Cc2ccc(OC)cc2OC)c1 | i
O=C(C1CCC1)N1CCC(c2noc(-c3ccncc3)n2)C1 (centres undefined) | i
O=C(c1ncccn1)N1CCNc2cnc(Nc3ccc(-n4ccnc4)cc3)nc2C1 | i
COC(=O)CN(CC(=O)OC)NC(=O)CCC(=O)O | i
O=C(Nc1ccc(Cl)cc1Cl)c1cnn2ncccc12 | 35µM*
CC(C)c1cccc(NC(=O)c2ccc(Cn3ccn4nc5c(c4c3=O)CCCC5)cc2)c1 | 22µM*
COCC(=O)Nc1nc2c(s1)C[C@@H]1[C@](C)(CO)[C@H](O)CC[C@@]1(C)[C@@H]2CC(=O)NCc1cccnc1 | i
CC(C)(C)OC(=O)N1CC(NCc2cccc(F)c2)C1 | i
COc1cccc(-c2nc(CS(=O)(=O)CC(=O)Nc3ccc(F)cc3C)c(C)o2)c1 | i
O=C(CCC1CCCC1)Nc1nc(-c2ccc(F)cc2)cs1 | i
CN(C)C[C@@H]1CN(c2ncccn2)C[C@H]1NC(=O)c1cnco1 | 32µM*
COc1cccc(CN2CCCC3(Cc4ccccc4CNC3=O)C2)n1 (centres undefined) | i
CCOCCCNC(=O)c1cc2cc(S(=O)(=O)N(C)C)ccc2n1C | i
CCc1noc([C@@H]2CC(F)(F)CN2C(=O)CCn2ccnc2)n1 | i
CC(C)CC(NC(=O)COc1ccccc1)C(=O)N(C)C (centres undefined) | i
Cc1oc(C(O)c2ccccc2)nc1C(=O)Nc1ccc2c(c1)NC(=O)CO2 (centres undefined) | i
COc1ccc(-c2ccc3nnc(CNC(=O)COc4cccc(C)c4)n3n2)cc1 | 25µM*
C=CCNC(=O)c1ccc2cncn2c1 | 32µM*
SMILES | KDM5B inh
CC(C)NC(=O)c1cc(Cl)ccc1OCc1ccccc1 | i
O=C(Cc1ccc(-c2ccccc2)cc1)NCCc1ccccn1 | i
CCc1cc(C(=O)OC)c(N)s1 | i
CCC(=O)c1c(N)cc(C)oc1=O | i
CN(Cc1cccnc1)C(=O)CCC[C@@H]1[C@H]2CCCN3CCC[C@@H](CN1Cc1cccnc1)[C@@H]23 | 22µM*
Cc1ccsc1CN1CCC2(Cc3ccccc3CNC2=O)C1 (centres undefined) | i
CN(C(=O)c1ccc(Cl)cc1)c1nc2ccccc2o1 | i
CCC(C)(C)C1CCC(NC(=S)Nc2cccc(Cl)c2Cl)CC1 (centres undefined) | i
COc1cc(-c2ccnc3nc(CC(C)C)nn23)cc(OC)c1OC | 18µM*
Cc1ccc(NC(=O)C2(c3ccccc3)CCCC2)cc1 | i
CNc1ccc(OC2CCN(C(=O)CCc3nc4ccccc4[nH]3)C2)nc1 (centres undefined) | 28µM*
CC(C)Cc1nc2nccc(-c3ccccc3)n2n1 | 28µM*
O=C(CSc1nc2ccccc2o1)N1CCCCC1 | i
COc1ccc(C2Cn3nnc(-c4nc(-c5ccc(F)cc5)no4)c3CO2)cc1 (centres undefined) | i
COc1ccc(CC(=O)N2[C@@H]3CC[C@H]2CC(NC(=O)c2ccncc2)C3)cc1Cl (some centres undefined) | i
COc1cccc(-c2nc3cnccn3c2NCCC(=O)N2CCCC(C)C2)c1 (centres undefined) | 28µM*
CC(=O)c1cccc(NC(=O)Cn2ccn3nc(-c4ccccc4)c(CO)c3c2=O)c1 | i
COc1cccc(-c2ccc(N3CCCCCC3)nn2)c1OC | i
COCCOC(=O)N1CCC(Oc2cnc3c(ccn3-c3cncnc3)c2)CC1 | i
CC#CCn1cc2c3c(cccc31)[C@H](CC(C)C)N[C@H](C(=O)NCCOC)C2 | i
CCOc1cc(=O)n2c(c1C(=O)Nc1cc(C)ccc1OC)CCCC2 | i
COc1cc(OC)cc(C(=O)N2CCN(C(=O)c3cccs3)CC2)c1 | i
Cc1cc(C)cc(C(=O)NCCn2nc(-c3ccc(F)cc3)ccc2=O)c1 | i
Fc1cc(F)cc(Cc2nc3nccc(-c4ccncc4)n3n2)c1 | i
Cc1cc(C(=O)N2CCCC3(COc4ccccc4S(=O)(=O)N3)C2)no1 (centres undefined) | i
SMILES | KDM5B inh
CC(=O)N1C[C@@H]2CCCN3CCC[C@@H]([C@H]23)[C@H]1CCCC(=O)N1CCN(C)CC1 | 25µM*
Cc1ccc(-c2cc(C(F)F)n3nc(C)c(Cl)c3n2)cc1C | i
O=C1NCCCCCCN(C(=O)CCC2CCCC2)[C@H]2CCC[C@@H]12 | i
COc1ccc(Cl)cc1-c1ccc2c(c1)C(=O)N1CCN(C(=O)c3ccc(N(C)C)cc3)C[C@@H]1C(=O)N2 | 32µM*
C/C(=N/NC(=S)NC1CCCCC1)c1ccc(C(C)(C)C)cc1 | i
COCCOC1CCN(C(=O)CCc2cccc(OC)c2)CC1 | i
COc1ccc(N2Cc3c(ncnc3N3CCCN(C(C)=O)CC3)N(C)CC2=O)cc1 | i
O=C(CN1CCCC1c1nc2ccccc2s1)NC(=O)Nc1ccc2c(c1)OCO2 (centres undefined) | i
O=C(c1nccc2ccccc12)N1CCC2(CC1)CC(CO)N(C(=O)c1ccccc1)C2 (centres undefined) | i
Cc1ccc(-n2nnnc2SCC(=O)N2CCN(CC(=O)N3CCCC3)CC2)c(C)c1 | i
Cc1c(C(=O)O)sc2ncnc(NCC3(O)CCCCC3)c12 | 20µM*
Cc1ccccc1C(=O)NC1CCN(c2cc(-c3cccs3)[nH]n2)C1 (centres undefined) | 13µM*
Cc1ccc(-c2csc(-c3nc(-c4cc(C)ccc4C)cs3)n2)c(C)c1 | i
COC(=O)[C@H]1CN(C(C)=O)CCN1C(C)=O | i
Fc1ccc(N/N=C/c2ccc(Br)cc2)c(F)c1 | i
COCC(=O)N[C@H]1C[C@@H]2C(=O)N[C@H]3CCN(C(=O)c4cccn4C)[C@@H]3C(=O)N2C1 | i
Cc1cc(N2CCN(C(=O)c3ccco3)CC2)c2ccccc2n1 | i
O=C(Nc1cccc(C(F)(F)F)c1)N[C@H]1[C@H](O)[C@@H](N2CCN(c3ccccc3)CC2)[C@@H]2OC[C@H]1O2 | i
Cc1ccc2[nH]c(=O)c(CCC(=O)N3CCN(CC(C)C)CC3)cc2c1 | 22µM*
